Assay [1] is described as follows: NCI Yeast Anticancer Drug Screen. Data for the rad50 strain (AID 155).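 Also: 0% = growth of vehicle-only cultures of the same strain.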 Particulars: S. cerevisiae rad50 strain growth inhibition, hits give high values. The gist of the method: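 Vehicle-treated cultures provide the reference for the growth inhibition reported for compound-exposed, repair-deficient yeast.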
A short description of assay [2]: NCI Yeast Anticancer Drug Screen. Data for the mec2-1 strain (AID 157). Particulars: S. cerevisiae mec2-1 strain, hits give high values. The gist of the method:
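Vehicle-treated cultures served as reference for growth inhibition of compound-exposed mec2-1 yeast.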

A short description of assay [3]: NCI Yeast Anticancer Drug Screen. Data for the sgs1 mgt1 strain (AID 161).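 Also: 0% = growth of cultures given vehicle only.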 Particulars: S. cerevisiae sgs1 mgt1 strain, hits give high values. A digest of the protocol: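 Genetically altered yeast, compound exposure, growth inhibition relative to vehicle.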
Assay [4] is described as follows: NCI Yeast Anticancer Drug Screen. Data for the cln2 rad14 strain (AID 165).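 Also: 0% = growth equal to vehicle treated cultures.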 Particulars: S. cerevisiae cln2 rad14 strain, hits give high values. The gist of the method:
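Each compound was tested on cln2 rad14 yeast. Inhibition of growth was calculated against vehicle-exposed controls.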

A short description of assay [5]: NCI Yeast Anticancer Drug Screen. Data for the bub3 strain (AID 167). Particulars: S. cerevisiae bub3 mutant strain, hits give high values. A digest of the protocol:
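Mutant yeast screening strain plus compound; vehicle-treated cultures serve as the 0% inhibition reference.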

Assay [6] in a line: NCI Yeast Anticancer Drug Screen. Data for the mlh1 rad18 strain (AID 175). Particulars: S. cerevisiae mlh1 rad18 strain growth inhibition, hits give high values. A digest of the protocol: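 Vehicle-treated cultures served as the reference for growth inhibition in a yeast strain carrying DNA damage repair alterations exposed to each compound.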
[7] abbreviates: at 5.0 µM (retest, dose inferred, filed as 0.5).
[8] abbreviates: at 50.0 µM (retest, dose inferred, filed as 5.0).

Each structure is given as a SMILES string. The panel holds about 79,000 compounds, 15% with a hit somewhere; the sample as a whole holds those more often. A number with no mark means an inactive call. Activity calls are given as the source filed them. Rule as the data show it: active = growth inhibition above about 70%; inactive = the rest.

For the molecule `COC(=O)C1=C(C(=O)OC)C2(C)OC1C(=O)C21CC1` (configuration not stated), the growth inhibition was 15% in assay [1] (setting [7]); 85% (active) in assay [1] (setting [8]); 88.3% (active) in assay [1] (at 50.0 µM); 18% in assay [2] (setting [7]); 94% (active) in assay [2] (setting [8]); 84.6% (active) in assay [2] (at 50.0 µM). Also, the growth inhibition in assay [3] (setting [7]) was 23%; in assay [3] (setting [8]), 94% (active); in assay [3] (at 50.0 µM), 86.8% (active); in assay [4] (setting [7]), 6%; in assay [4] (setting [8]), 70% (active); in assay [4] (at 50.0 µM) it was 76.2% (active). Also, the growth inhibition in assay [5] (setting [7]) was 20%; in assay [5] (setting [8]), 91% (active); in assay [5] (at 50.0 µM), 93.6% (active); in assay [6] (setting [7]), 18%; in assay [6] (setting [8]), 94% (active); in assay [6] (at 50.0 µM) it was 94.5% (active).

Consider `NCC1CCNCC1`, for which the growth inhibition is 2% in assay [1] (setting [7]); -6% in assay [1] (setting [8]); -16.7% in assay [1] (at 50.0 µM); -2% in assay [2] (setting [7]); -19% in assay [2] (setting [8]); -9.25% in assay [2] (at 50.0 µM). The growth inhibition was 2% in assay [3] (setting [7]); 3% in assay [3] (setting [8]); -15.2% in assay [3] (at 50.0 µM); 0% in assay [4] (setting [7]); -6% in assay [4] (setting [8]); 16% in assay [4] (at 50.0 µM). The growth inhibition in assay [5] (setting [7]) was -5%; in assay [5] (setting [8]), 1%; in assay [5] (at 50.0 µM), 3.9%; in assay [6] (setting [7]) it was 10%; in assay [6] (setting [8]), 0%; in assay [6] (at 50.0 µM) it was -4%.

For `CCCOc1cc(C(=O)OCCN(CC)CC)cc(OCCC)c1OCCC`, the growth inhibition in assay [1] (setting [7]) is 6%; in assay [1] (setting [8]), 29%; in assay [1] (at 50.0 µM) it was 36.9%; in assay [2] (setting [7]), 6%; in assay [2] (setting [8]) it was 19%; in assay [2] (at 50.0 µM), 15.8%. Further, the growth inhibition was 4% in assay [3] (setting [7]); 43% in assay [3] (setting [8]); 44.8% in assay [3] (at 50.0 µM); 8% in assay [4] (setting [7]); 13% in assay [4] (setting [8]); 15.1% in assay [4] (at 50.0 µM). The growth inhibition in assay [5] (setting [7]) was -21%; in assay [5] (setting [8]), 12%; in assay [5] (at 50.0 µM) it was 23%; in assay [6] (setting [7]) it was 0%; in assay [6] (setting [8]), 41%; in assay [6] (at 50.0 µM), 61.8%.

Regarding `Nc1nc(-c2ccccc2)c(N=Nc2c(Cl)cccc2Cl)s1`, the growth inhibition was -2% in assay [1] (setting [7]); 94% (active) in assay [1] (setting [8]); 96.5% (active) in assay [1] (at 50.0 µM); 21% in assay [2] (setting [7]); 95% (active) in assay [2] (setting [8]); 90.3% (active) in assay [2] (at 50.0 µM). Moreover, the growth inhibition in assay [3] (setting [7]) is 9%; in assay [3] (setting [8]), 94% (active); in assay [3] (at 50.0 µM) it was 55.4%; in assay [4] (setting [7]) it was 17%; in assay [4] (setting [8]), 95% (active); in assay [4] (at 50.0 µM) it was 87.7% (active). Also, the growth inhibition in assay [5] (setting [7]) was 13%; in assay [5] (setting [8]) it was 94% (active); in assay [5] (at 50.0 µM), 91% (active); in assay [6] (setting [7]) it was 17%; in assay [6] (setting [8]) it was 94% (active); in assay [6] (at 50.0 µM), 96.8% (active).

Turning to `CC(C(O)Cc1ccccc1)N(C)N=Nc1ccc([N+](=O)[O-])cc1` (configuration not stated), the growth inhibition in assay [1] (setting [7]) was 35%; in assay [1] (setting [8]) it was 84% (active); in assay [1] (at 50.0 µM), 64.3%; in assay [2] (setting [7]) it was 18%; in assay [2] (setting [8]), 59%; in assay [2] (at 50.0 µM) it was 61.6%. In addition, the growth inhibition in assay [3] (setting [7]) is 24%; in assay [3] (setting [8]), 91% (active); in assay [3] (at 50.0 µM), 85.7% (active); in assay [4] (setting [7]) it was 21%; in assay [4] (setting [8]) it was 86% (active); in assay [4] (at 50.0 µM) it was 28.3%. In addition, the growth inhibition in assay [5] (setting [7]) was 23%; in assay [5] (setting [8]), 92% (active); in assay [5] (at 50.0 µM), 72.7% (active); in assay [6] (setting [7]), 51%; in assay [6] (setting [8]) it was 89% (active); in assay [6] (at 50.0 µM) it was 78.5% (active).

Regarding `Oc1cccc(NCSc2ccc(Cl)cc2)c1`, the growth inhibition in assay [1] (setting [7]) is -4%; in assay [1] (setting [8]) it was 95% (active); in assay [1] (at 50.0 µM), 93.3% (active); in assay [2] (setting [7]), -3%; in assay [2] (setting [8]) it was 95% (active); in assay [2] (at 50.0 µM), 95.2% (active). Besides, the growth inhibition in assay [3] (setting [7]) was -9%; in assay [3] (setting [8]) it was 95% (active); in assay [3] (at 50.0 µM), 96.2% (active); in assay [4] (setting [7]), -5%; in assay [4] (setting [8]), 91% (active); in assay [4] (at 50.0 µM), 92.5% (active). Further, the growth inhibition was -3% in assay [5] (setting [7]); 93% (active) in assay [5] (setting [8]); 94.1% (active) in assay [5] (at 50.0 µM); -1% in assay [6] (setting [7]); 91% (active) in assay [6] (setting [8]); 94% (active) in assay [6] (at 50.0 µM).

Turning to `COC(=O)[C@@H](O)[C@]1(C(=O)OC)C2O[C@@H](OC)[C@@H]1CCCCCC[C@H]2O`, the growth inhibition in assay [1] (setting [7]) is 21%; in assay [1] (setting [8]), 11%; in assay [1] (at 50.0 µM), -2.05%; in assay [2] (setting [7]) it was 10%; in assay [2] (setting [8]) it was 11%; in assay [2] (at 50.0 µM) it was 0.45%. In addition, the growth inhibition in assay [3] (setting [7]) was 10%; in assay [3] (setting [8]), 17%; in assay [3] (at 50.0 µM), -6.85%; in assay [4] (setting [7]) it was 17%; in assay [4] (setting [8]), 29%; in assay [4] (at 50.0 µM), 2.1%. The growth inhibition in assay [5] (setting [7]) is 18%; in assay [5] (setting [8]), 13%; in assay [5] (at 50.0 µM), 8.85%; in assay [6] (setting [7]), 19%; in assay [6] (setting [8]), 12%; in assay [6] (at 50.0 µM), -1.95%.

Regarding `CN(C)Cc1ccc2[nH]c3c(c2c1)CCCC3`, the growth inhibition was 4% in assay [1] (setting [7]); 96% (active) in assay [1] (setting [8]); 66.8% in assay [1] (at 50.0 µM); 11% in assay [2] (setting [7]); 72% (active) in assay [2] (setting [8]); 36.6% in assay [2] (at 50.0 µM). In addition, the growth inhibition in assay [3] (setting [7]) was 2%; in assay [3] (setting [8]), 90% (active); in assay [3] (at 50.0 µM), 43.7%; in assay [4] (setting [7]), 0%; in assay [4] (setting [8]), 72% (active); in assay [4] (at 50.0 µM), 21.2%. Further, the growth inhibition in assay [5] (setting [7]) is 1%; in assay [5] (setting [8]), 85% (active); in assay [5] (at 50.0 µM), 45%; in assay [6] (setting [7]), 28%; in assay [6] (setting [8]) it was 93% (active); in assay [6] (at 50.0 µM), 65.1%.

On to `CC(C)c1ccc(O)c(O)c(=O)c1`, for which the growth inhibition in assay [1] (setting [7]) is 14%; in assay [1] (setting [8]), 89% (active); in assay [1] (at 50.0 µM) it was 92.8% (active); in assay [2] (setting [7]) it was 9%; in assay [2] (setting [8]), 63%; in assay [2] (at 50.0 µM) it was 94.7% (active). The growth inhibition in assay [3] (setting [7]) was 70% (active); in assay [3] (setting [8]), 44%; in assay [3] (at 50.0 µM), 93.8% (active); in assay [4] (setting [7]), 18%; in assay [4] (setting [8]) it was 26%; in assay [4] (at 50.0 µM), 91.7% (active). Also, the growth inhibition in assay [5] (setting [7]) is 7%; in assay [5] (setting [8]) it was 79% (active); in assay [5] (at 50.0 µM), 93.1% (active); in assay [6] (setting [7]), 41%; in assay [6] (setting [8]), 64%; in assay [6] (at 50.0 µM), 92.7% (active).

(Values after PubChem BioAssay (NCI).)
